# About 1,900 (0.58%) of roughly 330,000 compounds were called active. Another 4% or so got no clear call; they are omitted. These entries were drawn from the full list. Measured potencies and affinities stand elsewhere. Unmarked numbers belong to inactive results. No stated cut-off is given here; in the data, inconclusive means inhibition above about 70% without an active follow-up result; inactive means below that.
# Assay: M. tuberculosis growth inhibition, HTS (AID 449762);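 further: bacterial growth assessed after seven days of incubation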
# Conditions: M. tuberculosis H37Rv growth inhibition, 7H9 media; at 25 µM; stronger effect = higher value
row,Compound,inhibition
1,CCN1CCN(c2nc3c(c(=O)[nH]c(=O)n3C)n2CCCc2ccccc2)CC1,-0.19%
2,COc1cc(C(C)=O)ccc1OCC(O)CN1CCN(S(=O)(=O)c2ccccc2)CC1 (stereo unspecified),-10.5%
3,C#CCSc1nc(C)cc(C(=O)OCC)c1C#N,1.67%
4,CCOC(=O)c1cc(C)nc(SC)c1C#N,6.64%
5,CCOC(=O)[C@@H]1[C@H]2COc3ccc(Br)cc3[C@@H]2N2C(=O)N(c3ccc(C)cc3)C(=O)[C@@]12C,-3.24%
6,CN(Cc1cnn(C)c1)C(=O)CC1C(=O)NCCN1Cc1cccc(Oc2ccccc2)c1 (stereo unspecified),3.24%
7,Cc1sc2nc(C(C)C)nc(SCC(=O)NC3CC3)c2c1C,0.27%
8,Cc1c(C(=O)CN2CCCC(C)(C)C2)c2ccccc2n1C,5.6%
9,CCOc1cc(CNCCCN2CCOCC2)ccc1OCC(=O)Nc1cccc2ccccc12,6.81%
10,COc1cc(CNCCCN2CCOCC2)ccc1OCC(=O)Nc1cccc(C(F)(F)F)c1,0.14%
11,Cc1ccc(S(=O)(=O)N2CCOCC2)c(C)c1NS(C)(=O)=O,-0.81%
12,CCN(C(=O)COc1cc(OC)ccc1C(C)=O)C1CCS(=O)(=O)C1 (stereo unspecified),0.77%
13,CCc1noc(C)c1C(=O)NNC(=O)COc1cc(C)ccc1C,0.9%
14,CCc1cccc(NC(=O)CCS(=O)(=O)c2cccc3nonc23)c1,57.8%
15,Cc1ccc(NC(=O)CCS(=O)(=O)c2cccc3nonc23)cc1,13.6%
16,O=c1c(C=Nc2ccc(Cl)cc2)c[nH]n1-c1cccc(Cl)n1,0.34%
17,O=c1c(/C=N/OCc2ccc(Cl)cc2Cl)c[nH]n1-c1cccc(Cl)n1,34.5%
18,Cc1nc2c(C(F)(F)F)cccc2c2c1CCS2,0.87%
19,Cc1cccc(NC(=O)C2CCCN(S(=O)(=O)c3c(C)nn(C)c3C)C2)c1 (stereo unspecified),-8.6%
20,O=Cc1ccccc1OS(=O)(=O)c1ccccc1,-6.41%
21,O=C(Nc1ccccc1)c1ccccc1OS(=O)(=O)c1ccccc1,0.76%
22,C/C(=N\NC(=O)CN(c1ccccc1)S(C)(=O)=O)c1ccccc1O,-3.69%
23,Cc1cc(OC(C)C(=O)NCC2CCCO2)cc(C)c1Cl (stereo unspecified),11.1%

row,Compound,inhibition
1,CCn1cnc2sc(C(=O)N3CCN(c4ccc(OC)cc4)CC3)c(C)c2c1=O,-8.96%
2,CCn1cnc2sc(C(=O)O)c(C)c2c1=O,-6.99%
3,Cc1[nH]n(-c2ccc(Br)cc2)c(=O)c1C=Nc1ccc(S(=O)(=O)Nc2nccs2)cc1,68.2%
4,Cc1ccc(-n2[nH]c(C)c(C=Nc3ccc(S(=O)(=O)Nc4nc(C)cc(C)n4)cc3)c2=O)c(C)c1,-3.23%
5,C[C@H](CO)N1C[C@H](C)[C@@H](CN(C)C)Oc2c(NS(=O)(=O)c3ccccc3)cccc2C1=O,0.58%
6,O=C(NC1CC1)C1CCN(C2CCN(C(=O)/C=C/c3cccs3)CC2)CC1,-5.63%
7,O=C(CNC(=O)c1cccs1)OCc1ccc(Br)cc1,-2.09%
8,O=C(CCC(=O)N(c1ccc(F)cc1)C(C(=O)NC1CCCC1)c1ccncc1)Nc1cccnc1 (stereo unspecified),-10.1%
9,CC(=O)Nc1ccc(C(=O)CN2C(=O)NC3(CCOc4ccccc43)C2=O)c(F)c1 (stereo unspecified),-3.12%
10,CCCNC(=O)CCn1c(=S)oc2ccccc21,2.75%
11,CCCCOC(=O)CCn1c(=S)oc2ccccc21,23.9%
12,Cc1ccc(Cl)cc1-n1c(O)c(C=NCCCN2CCOCC2)c(=O)[nH]c1=O,-2.44%
13,COc1ccc(C2=CN(Cc3ccccc3)C(c3ccccc3)CC2=O)cc1 (stereo unspecified),-2.25%
14,Cc1cc(C)c(NC(=O)c2cc3c(nc4sccn43)s2)c(C)c1,-18.3%
15,CCN(C(=O)COC(=O)c1[nH]c(C)c(C(C)=O)c1C)C1CCS(=O)(=O)C1 (stereo unspecified),-10.7%
16,CCn1c2ccccc2c2cc(NC(=O)c3ccc([N+](=O)[O-])cc3)ccc21,9.29%
17,O=C(Nc1ccc(N2CCOCC2)cc1)c1ccc([N+](=O)[O-])cc1,1.26%
18,CCN(CC)CCNC(=O)c1cn(-c2ccccc2)nc1-c1cccs1,5.6%
19,CN(C)c1ccc(NC(=O)c2cn(-c3ccccc3)nc2-c2cccs2)cc1,-2.85%
20,Cc1oc(-c2cccc(Cl)c2)nc1CSc1nc2c(c(=O)[nH]1)CCC2,-10.8%
21,Cn1c(-c2ccccc2)cnc1NCc1cc(Cl)ccc1O,10.7%
22,Cn1c(-c2cccc(Br)c2)cnc1NCc1ccccc1O,42.5%
23,Cc1ccc(N/C=C/c2onc(C)c2[N+](=O)[O-])cc1,-2.82%

# Reference: PubChem BioAssay AID449762 (Southern Research Specialized Biocontainment Screening …, 2010)
